About 13,000 (27%) of roughly 48,000 compounds showed an effect of 50% or more. The list shows a part of the results.

The test system of this test is Wolbachia pipientis. Kind of test: Anti-Wolbachia Cell-Based Screen. Format: functional. Set-up: scale not given: in the data most compounds retested in dose-response had high values. The note with it: 5 µM.
Take `O=C1NC[C@@]2(C(=O)O)CN(Cc3ccc(Oc4ccccc4)cc3)C[C@@H]12`: the “Percent Effect” value was 22.58%.
For `CNC(=O)Cc1ccccc1NC(=O)C1CCCC1` the value was 5.338%; for `CNS(=O)(=O)CC(=O)N(Cc1ccsc1)c1ccccc1`, 7.339%.
For `Brc1ccc(C2(CNCc3cc[nH]c3)CCOCC2)cc1` the value was 10.2%; for `Cc1ncc(CNC(=O)CCc2cccs2)c(C2CCCN2C)n1` (stereo unspecified), 135.8%.
In the case of `CCc1cnc(N2CCN(CC(=O)Nc3c(C)n[nH]c3C)CC2)s1`, the “Percent Effect” value is reported as -15.52%.
For `Cc1ccc(CCC(=O)N2CCCC(n3cncn3)C2)c(C)c1` (stereo unspecified) the value was -8.257%.
For `O=C(C1CCCOC1)N1CCc2ccc(F)cc21` (stereo unspecified) the value was -7.553%; for `COc1ncccc1-c1nc(-c2ccccn2)nn1C1CCS(=O)(=O)C1` (stereo unspecified), 10.63%; for `CCC1COCCN1C(=O)NCc1cccc(-c2cnn(C)c2)c1` (stereo unspecified), -16.85%.
On to `CCc1nnc2n1CCN(CCC(=O)Nc1sccc1C#N)C2`, for which the “Percent Effect” value is 88.78%.
In the case of `Cc1ccsc1-c1nccn1CCS(C)(=O)=O`, the “Percent Effect” value is listed as -15.8%.
On to `O=C(c1cccc(F)c1)N1CCCN(Cc2cscn2)CC1`, for which the “Percent Effect” value amounted to 112.5%.
For `CCC(Nc1cccc(OC)c1)C(=O)N(CCO)Cc1nccs1` (stereo unspecified) the value was -9.396%; for `O=C(c1ncc(F)cc1F)N1CCC(c2ncc[nH]2)CC1`, 114.8%; for `CS(=O)(=O)N1CCCN(CCCSCc2ccccc2)CC1`, 0.2965%.
For `CN(C(=O)c1cccc2[nH]ncc12)C1CCN(c2ccccn2)CC1` the value was -1.361%; for `CC(C)c1nc(CN(C)C(=O)CCS(=O)(=O)c2ccccc2)no1`, -0.5439%; for `CCn1cnnc1CNC(=O)N1CCN(c2ccccc2Cl)CC1`, 101.2%.
`Cc1ccc(S(=O)(=O)NCCNc2cc(-n3cccc3)ncn2)c(C)c1`: the “Percent Effect” value is recorded as 19.5%.
As for `Cc1ccc(C(=O)NC2CC2)c(-n2cnnn2)c1C`, the “Percent Effect” value is recorded as 120.6%.
For `O=C(NCC1CC1)c1cc2c(s1)CCN2c1ncccn1` the value was 107.3%; for `CC(C)(C)c1n[nH]c(C2CN(C(=O)Cn3ccccc3=O)CCO2)n1` (stereo unspecified), 103.2%.
On to `COCc1noc(-c2ccc(N3CCCCC3CO)nc2)n1` (stereo unspecified), for which the “Percent Effect” value is reported as -1.816%.
On to `CCN1CCn2c(C)cnc2C12CCN(C(=O)Cc1ccccc1)CC2.O=C(O)C(F)(F)F.O=C(O)C(F)(F)F`, for which the “Percent Effect” value is on record as 97.89%.
Regarding `CC(=O)Nc1c(C)cnn1Cc1cc(F)ccc1F`, the “Percent Effect” value is recorded as -3.865%.
For `O=C(NCc1ccccc1CN1CCCCCC1)Nc1nncs1` the value was -11.94%; for `CC(C)(C)C(=O)NCCNCc1ccc(Cl)c2cccnc12`, -7.376%.
For `COc1cccc2c1OCC(C(=O)NCCCn1nc(C)c(Cl)c1C)C2` (stereo unspecified) the value was -39.79%.
For `COc1ccc2c(c1)nc1n2[C@@H](CN(C2CCC2)C2CCC2)COC1`, the “Percent Effect” value is listed as -7.437%.
For `CC(C)c1n[nH]c(C2CN(C(=O)c3cc(C4CC4)on3)CCO2)n1` (stereo unspecified) the value was 113.9%.
Turning to `Cc1nn(CCC#N)c(C)c1CCC(=O)N(C)Cc1ccc(F)cc1F`, the “Percent Effect” value is listed as 10.09%.
For `CC(C)NC(=O)c1nc2c(s1)CCCN2C(C)C`, the “Percent Effect” value was 3.81%.
Turning to `Cc1ccnc(CC(C)N(C)c2cc(CN)nc(C)n2)c1` (stereo unspecified), the “Percent Effect” value is on record as -4.516%.
As for `CCOc1ccc(CC(=O)N2CCN(c3nccn3CC)CC2)cc1.Cl`, the “Percent Effect” value amounted to 105.4%.
For the molecule `CCOCC(=O)NCC1Cn2nnc(-c3cccc(F)c3)c2CO1` (stereo unspecified), the “Percent Effect” value was found to be -1.189%.
For `Cc1nc(C(=O)N2CCc3c(nc(-c4ccncc4)[nH]c3=O)C2)cs1` the value was -11.53%.
For `CCC(CC)c1cc(CNC(=O)N2CCOCC2CC)on1` (stereo unspecified) the value was 8.113%.
Take `COc1ccc(C)cc1-n1cnnc1C1CCOCC1`: the “Percent Effect” value is 1.298%.
For `Cc1cnn(CC2CCCCN2C(=O)c2ccc3[nH]c(=O)[nH]c3c2)c1` (stereo unspecified) the value was 108.3%.
For `CCC(=O)NCCc1cc(N2CCN(C(C)=O)CC2)nc(C2CC2)n1` the value was -11.66%; for `Cn1nc(C(=O)N2CCSCC2)cc1NC(=O)c1ccccc1`, 96.7%; for `Cc1cnn(C2CCCN(C(=O)c3ccnc(N(C)C)c3)C2)c1` (stereo unspecified), 7.39%.
For `CCN1CCCC(CN2CCn3nc(CNC(=O)N(C)C)cc3C2)C1` (stereo unspecified) the value was 11.32%.
Regarding `COc1cccn(C(C)C(=O)NC2CCCC2)c1=O` (stereo unspecified), the “Percent Effect” value is recorded as 10.4%.
For `CC(C)CC(=O)N1CCN(c2cc(N(C)C)cnn2)CC1` the value was 10.83%.
`CCCN1CCC(NC(=O)c2csc(C)c2-c2ccccc2)CC1`: the “Percent Effect” value is given as 2.697%.
As to `Cc1ccc(N[C@@H]2CN(Cc3cc(C)on3)C[C@@H]3CCCO[C@@H]32)nn1.O=C(O)C(F)(F)F.O=C(O)C(F)(F)F`, the “Percent Effect” value was 92.65%.
For `O=C(c1ccc[nH]1)N1CCc2cc(S(=O)(=O)N3CCOCC3)ccc2C1` the value was 106.5%; for `CCN1CCn2c(C)cnc2C12CCN(C(=O)N(C)C)CC2.O=C(O)C(F)(F)F.O=C(O)C(F)(F)F`, 107%; for `COC(=O)NCC(=O)N1CCCC1c1nc(-c2ccccc2F)c[nH]1` (stereo unspecified), 0.1259%.
In the case of `CC(C)CN1CCCn2nc(CNC(=O)OCc3ccccc3)cc2C1`, the “Percent Effect” value is recorded as 17.53%.
For `COc1ccc2c(c1)CN(Cc1ccco1)C(=O)CCN2` the value was 81.17%; for `Cc1ccc(-c2nc(CC(=O)N3CCCC(NC(=O)C(C)C)C3)cs2)o1` (stereo unspecified), 6.035%.
On to `N[C@@H](C(=O)N1CCN(c2ccccc2Cl)C(=O)C1)c1ccccc1`, for which the “Percent Effect” value is listed as 1.545%.
In the case of `CN(CCO)Cc1nnc(C2CCN(C(=O)c3ccccn3)CC2)n1C`, the “Percent Effect” value is given as -1.336%.
For `COc1nccnc1N1CCN(Cc2cccc(F)c2)C(=O)C1` the value was -1.411%.
For `COCCN1C(=O)[C@H]2CC[C@@H]1CN(Cc1nnc(C3CC3)o1)C2`, the “Percent Effect” value worked out at 101%.
For `CC(C)(C)Cc1noc2ncc(C(=O)N3CCCSCC3)cc12` the value was -8.808%.
Take `Cc1ccsc1-c1nccn1CCN1CCCOC1=O`: the “Percent Effect” value was determined as 94.33%.
For `CC(SCCNS(=O)(=O)c1cnn(C)c1)c1cccc(F)c1` (stereo unspecified), the “Percent Effect” value is recorded as 13.07%.
For `C=Cn1cc(CN2CCc3nc(-c4cccnc4)nc(O)c3C2)c(C)n1` the value was 93.89%.
Regarding `O=C(NCc1cccnc1N1CCCCC1)c1ccc2cc[nH]c2c1`, the “Percent Effect” value is recorded as 88.22%.
With `CC(C)Oc1nnc(SCC(=O)NCC(=O)N2CCCC2)s1`, the “Percent Effect” value was 11.98%.
With `O=C(c1cnccn1)N1CCN(c2ccnc3ccsc23)CC1`, the “Percent Effect” value is listed as 3.546%.
For the molecule `CCC(NC(=O)c1coc(COc2cccc(F)c2F)n1)C(=O)NC` (stereo unspecified), the “Percent Effect” value worked out at -19.24%.
As for `CN1CCc2nc(C3CCCN(C(=O)CC4CCCCC4)C3)ncc2C1` (stereo unspecified), the “Percent Effect” value is on record as 117.4%.
With `COc1ccc(CN2CCc3ncnc(C4CC4)c3CC2)cc1.O=C(O)C(F)(F)F`, the “Percent Effect” value was determined as 110.6%.
For `Cc1nc2ccc(C(=O)N3CCC(COc4ccccn4)CC3)cc2[nH]1` the value was 160.4%; for `CCc1nnc2n1CCN(C(=O)c1ccc3nc(C)c(C)nc3c1)C2`, 6.266%; for `CC(C)N1CCC(N2CCN(C3CCC3)CC2CCO)CC1` (stereo unspecified), 3.855%.
For `Cc1ccc2c(c1)OC(C)(C)CC2NC(=O)C1CCN(C)CC1` (stereo unspecified) the value was -0.1155%.
`O=C(c1ccccn1)C1CCCN(c2nccc(CCC(F)(F)F)n2)C1` (stereo unspecified): the “Percent Effect” value is given as 2e-14%.
For `NC(=O)c1cccc2nc([C@H]3CCN(Cc4ccccn4)C3)[nH]c12` the value was -3.203%; for `COc1ccc(-c2cnc(N(C)C)nc2C2CNCCO2)cc1.Cl` (stereo unspecified), 76.7%.
For `O=C1N[C@H]2OCCC[C@H]2[C@H](c2ccccc2C(=O)O)N1` the value was 55.53%; for `Cn1cc(CNCCc2nccs2)c(-c2cccnc2)n1`, 5.46%; for `Cc1nnc(N2CCOC(C)(C(=O)NC3CCCC3)C2)c2ccccc12` (stereo unspecified), 100.6%.
`CN(Cc1n[nH]c(=O)n1CCc1ccccc1F)S(C)(=O)=O`: the “Percent Effect” value is given as -6.047%.
With `CC(=O)N1CC[C@H](c2nc3cc(F)ccc3o2)C1`, the “Percent Effect” value is recorded as 5.323%.
Take `c1ccc(Cc2nc(C3CC3)nn2-c2ccc3c(c2)OCCO3)nc1`: the “Percent Effect” value is on record as 5.106%.
As for `Cn1ccc(C(=O)N2CCN(CCc3ccccc3)CC2)cc1=O`, the “Percent Effect” value turned out to be -2.355%.
Turning to `COCc1nc2cc(NCc3csc(C)n3)ccc2o1`, the “Percent Effect” value was -10.85%.
In the case of `CS(=O)(=O)c1nnc(NC(=O)CCc2cccs2)[nH]1`, the “Percent Effect” value was determined as 5.426%.
On to `CC(Cn1cccn1)NCc1csc(-c2ccccc2F)n1` (stereo unspecified), for which the “Percent Effect” value is given as 0.9927%.
For `COC(=O)c1ccc(CNC(=O)CN2C[C@@H](NC(C)=O)[C@H](C(C)C)C2)o1` the value was 2.567%.
Regarding `CCCc1nc(C(C)(C)NC(=O)c2ccnn2C)no1`, the “Percent Effect” value came to 9.786%.
With `CS(=O)(=O)c1nccn1Cc1ccc(Cl)cc1`, the “Percent Effect” value is on record as -5.692%.
`c1c(CN2CCOCC2)nc2n1CCN(C1CCOCC1)C2`: the “Percent Effect” value stood at 79.69%.
For `CN(C(=O)Nc1ccccn1)C1CCCN(c2ccccc2)C1=O` (stereo unspecified) the value was -3.011%; for `CCn1cc(CNC(C)c2noc(-c3ccc(Cl)cc3)n2)cn1` (stereo unspecified), 5.108%; for `CSCc1noc(-c2nc3c([nH]2)CCCNC3=O)n1`, 14.73%.
For `Cc1ccccc1CN(C)C(=O)CCc1nc(-c2nnc[nH]2)no1` the value was 4.436%; for `CC(C(=O)NC1CCCC1)S(=O)(=O)Cc1noc(C(C)(C)C)n1` (stereo unspecified), 6.849%; for `Cc1cc(C)n(C2CCCN(C(=O)c3ccn(C)c(=O)c3)C2)n1` (stereo unspecified), -8.273%.
For `CC(NC(=O)CN(C)C(C)C)c1ccc(Oc2cccnc2)c(F)c1` (stereo unspecified) the value was 102.4%.
Consider `CCN(CC1CCOC1)C(=O)Nc1ccc(OC)nc1` (stereo unspecified), for which the “Percent Effect” value is recorded as 9.48%.
As to `O=C1NCCc2c1sc1ccc(C(=O)N3CC[C@H](CO)[C@H](O)C3)cc21`, the “Percent Effect” value was 1.887%.
For `CC(C)c1cc(COCCC(=O)O)no1` the value was 121.8%; for `Cc1ncc(C(=O)N2C[C@H]3CC[C@@H]2CN(S(=O)(=O)N(C)C)C3)c(C)n1`, 4.102%.
For `COc1c(C)cc(C(C(=O)O)N(C)Cc2ccn[nH]2)cc1C` (stereo unspecified) the value was -0.04634%.
